This is one part of a sample in which hits are shown more often than they occur.
HIV RNase H inh-1 – blocks HIV-1 RNase H cleavage of RNA/DNA duplex. P04585. RT-RNase H RNA/DNA duplex cleavage, fluorescence. inhibition, % at 10 µM. actives 1.9% (n = 65,000). AID 565; in the data active means inhibition above about 50%
HIV RNase H inh-2 – confirmation of HIV-1 reverse transcriptase RNase H inhibitors; Recombinant RT RNase H, fluorescent RNA/DNA duplex cleavage; AID 651; shares compounds with HIV RNase H inh-1; inhibition, % at 10 µM; actives 39% (n = 1,000); in the data active means inhibition above about 48%; inconclusive means no clear call, values can overlap the other calls
An asterisk follows results filed as active.

How did COC(=O)c1cc(Cl)c(NS(=O)(=O)c2ccccc2)cc1OC do in these assays?
HIV RNase H inh-1: -10

Results for O=C(Oc1ccc(-c2nnco2)cc1)N(c1ccccc1)c1ccccc1 ?
HIV RNase H inh-1: -3

What do the screens show for `CCc1ccc(NC(=O)c2ccc3c(c2)C(=O)N(Cc2ccco2)C3=O)cc1`?
HIV RNase H inh-1: 43

What do the screens show for `CCOc1ccccc1-c1nc(-c2ccc(NC(=O)Cc3ccc(OC)cc3)cc2)no1`?
HIV RNase H inh-1: 64*; HIV RNase H inh-2: inconclusive

Results for Nc1ccc(-c2nc3ccc(N)cc3o2)cc1 ?
HIV RNase H inh-1: -12

Results for COc1ccc(N2CCn3c2nc2c3c(=O)n(CCCc3ccccc3)c(=O)n2C)cc1 ?
HIV RNase H inh-1: 60*

How did CC(C)Cn1c(=O)c(C(=O)Nc2cnccn2)c(O)c2ccccc21 do in these assays?
HIV RNase H inh-1: -12

How did CCOC(=O)c1sc(NC(=O)CSc2ncn[nH]2)c(C#N)c1C do in these assays?
HIV RNase H inh-1: 3

What do the screens show for `CN=C(NC#N)SCC(=O)c1ccc(Cl)cc1Cl`?
HIV RNase H inh-1: -6

How did O=C(NCc1ccco1)c1ccc2c(c1)C(=O)N(Cc1ccccc1)C2=O do in these assays?
HIV RNase H inh-1: 1

What do the screens show for `Cc1cccc2c(=O)oc(-c3ccc4c(c3)C(=O)N(CC3CCCO3)C4=O)nc12` (centres undefined)?
HIV RNase H inh-1: -1

What do the screens show for `COCCn1nnnc1C(C(C)C)N(Cc1cccnc1)Cc1ccccc1Cl` (centres undefined)?
HIV RNase H inh-1: -2

What do the screens show for `O=C(CSc1nc2c([nH]c3ccccc32)c(=O)n1-c1ccccc1)N1CCOCC1`?
HIV RNase H inh-1: 4

How did CCCCC(CC)C(=O)Nc1ccccc1C(=O)NC(C)C (centres undefined) do in these assays?
HIV RNase H inh-1: 0

Results for COc1ccccc1-c1cc(C(=O)Nc2c(F)cc(F)cc2Br)no1 ?
HIV RNase H inh-1: -9

What do the screens show for `Cn1c(Cc2ccccc2)nnc1SCC(=O)Nc1ccc2c(c1)OCO2`?
HIV RNase H inh-1: -4

What do the screens show for `Cc1ccc(C)c(N2CCN(c3cc(C)nc4nnnn34)CC2)c1`?
HIV RNase H inh-1: -20

Results for CC(C)Oc1ccc(-c2nn(-c3ccccc3)cc2/C=c2\sc3ncnn3c2=O)cc1 ?
HIV RNase H inh-1: 70*; HIV RNase H inh-2: inconclusive

Results for N#Cc1nc(-c2ccc(OCc3ccccc3)cc2)oc1NCc1cccnc1 ?
HIV RNase H inh-1: -13

Results for COC(=O)c1ccc(CSc2ncnc3c2nnn3-c2ccc(F)cc2)o1 ?
HIV RNase H inh-1: -2

How did COc1ccccc1OCC(=O)NCc1ccco1 do in these assays?
HIV RNase H inh-1: -13

How did O=c1[nH]c2ccc(Cl)cc2c(-c2ccccc2)c1N1CCN(c2ccccn2)CC1 do in these assays?
HIV RNase H inh-1: 34

What do the screens show for `Cc1cccc(OCC(=O)Nc2ccc(N3CCCC3)cc2)c1C`?
HIV RNase H inh-1: 8

Results for Cc1ccccc1N1C(=O)c2sc3nc4c(c(=O)n3c2C1=O)CCC4 ?
HIV RNase H inh-1: 88*; HIV RNase H inh-2: 80*

What do the screens show for `CCN(CC)CCN=C1CCCc2ccccc2N1`?
HIV RNase H inh-1: 0

How did CCc1ccc2[nH]c(=O)c(CN(Cc3ccc4c(c3)OCO4)C(=O)c3ccco3)cc2c1 do in these assays?
HIV RNase H inh-1: 58*; HIV RNase H inh-2: 20

How did CCc1ccc(C2C(C#N)=C(N)SC(N)=C2C#N)cc1 do in these assays?
HIV RNase H inh-1: 70*; HIV RNase H inh-2: 18

How did COC(=O)c1ccc(N2CCOCC2)c(NC(=O)Nc2cccc(OC)c2)c1 do in these assays?
HIV RNase H inh-1: 87*; HIV RNase H inh-2: -2

How did CCOc1cc(N2CCOCC2)c(OCC)cc1NS(=O)(=O)c1ccc(Cl)s1 do in these assays?
HIV RNase H inh-1: 9

How did O=C(NC1CCCC1)c1ccc(CS(=O)(=O)c2ccc(Br)cc2)o1 do in these assays?
HIV RNase H inh-1: -2

Results for CC1CN(C(=O)CN2C(=O)c3ccccc3S2(=O)=O)CC(C)O1 (centres undefined) ?
HIV RNase H inh-1: -1

How did COc1ccc(N2C(=O)C3CCCN3C2c2cccc(C)c2)cc1Cl (centres undefined) do in these assays?
HIV RNase H inh-1: -16

Results for Cc1ccccc1OCCNC(=O)CNC(=O)c1ccccc1O ?
HIV RNase H inh-1: 10

What do the screens show for `O=C(c1cccc2c1C(=O)N(Cc1cccnc1)C2)N1CCN(c2ccccc2)CC1`?
HIV RNase H inh-1: -2

What do the screens show for `COc1ccc(C2N3CC4(C)CN2CC(C)(C3)C4O)cc1` (centres undefined)?
HIV RNase H inh-1: -8

What do the screens show for `O=C1c2oc3ccccc3c(=O)c2C(c2ccc(Br)cc2)N1c1ncccn1` (centres undefined)?
HIV RNase H inh-1: 4

How did O=C(NC1CCCCC1)c1sc(=S)n2c1[nH]c(=O)c1ccccc12 do in these assays?
HIV RNase H inh-1: 74*; HIV RNase H inh-2: 59*

Results for O=S1(=O)CCN2C(=N1)Sc1c2ccc2c1CCCC2 ?
HIV RNase H inh-1: -44
